Screens: PubChem BioAssay, National Center for Advancing Translational Sciences (NCATS)
This is a sample that favours compounds with a hit; in the whole collection about 12% have one here.
Sfp PPTase inh – inhibitors of Bacillus subtilis Sfp phosphopantetheinyl transferase; Q9F4F7; 310,000 tested, 3.5% active; AID 1490; Biochemical Sfp PPTase activity, qHTS; Potency, µM, for inactives: largest response in the series, negative = inhibition, hits mostly inhibitors;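 note: the enzyme is Sfp with the accession as filed and its product quenches rhodamine fluorescence; 0% = enzyme reaction without inhibitor and -100% = no enzyme wells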
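Fluorescence-quenching assay: 15 nM Sfp-PPTase preincubated 15 min at room temperature with compound, then 5 uM rhodamine-CoA and 12.5 uM BHQ-2-labelled YbbR peptide added. Fluorescence (ex 525/em 598 nm) read at start and after 30 min; difference gives rate.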
HP1b binding inh – HP1-beta chromodomain-methylated histone interaction inhibition | 390,000 tested, 0.56% active | P83916 | AlphaScreen HP1-beta / biotin-H3K9me3 peptide binding | Potency, µM (top dose mostly 114 µM), for the others: top-dose activity change, negative = inhibition, hits mostly inhibitors; note: nearly all actives have a fitted effect of over 70% in size
Target sequence (P83916 whole entry, looked up): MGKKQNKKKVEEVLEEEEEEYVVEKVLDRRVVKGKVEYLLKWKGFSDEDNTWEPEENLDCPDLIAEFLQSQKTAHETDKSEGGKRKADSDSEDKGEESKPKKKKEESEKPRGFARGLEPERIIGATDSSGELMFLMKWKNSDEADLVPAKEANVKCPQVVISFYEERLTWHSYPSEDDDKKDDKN
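AlphaScreen: HP1-beta (50 nM) preformed 30 min with biotin-H3(1-18)K9me3 peptide (50 nM) in PBS pH 7.4, 0.01% Tween-20. Compound added for 30 min at RT, then streptavidin donor/nickel chelate acceptor beads (10 ug/mL) for 30 min.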
G9a inh – G9a (human) methyltransferase inhibition | AID 504332 | 350,000 tested, 8.8% active | Q96KQ7 | Potency, µM (series often up to 102 µM), for the others: at the highest dose activity, negative = inhibition, hits mostly inhibitors | G9a H3K9 monomethylation, AlphaScreen, 2 h; note: % is set by controls: 0 for no effect and ±100 for the full control effect; nearly all actives have a fitted effect of over 75% in size
Target sequence (Q96KQ7 913-1193 limits assumed): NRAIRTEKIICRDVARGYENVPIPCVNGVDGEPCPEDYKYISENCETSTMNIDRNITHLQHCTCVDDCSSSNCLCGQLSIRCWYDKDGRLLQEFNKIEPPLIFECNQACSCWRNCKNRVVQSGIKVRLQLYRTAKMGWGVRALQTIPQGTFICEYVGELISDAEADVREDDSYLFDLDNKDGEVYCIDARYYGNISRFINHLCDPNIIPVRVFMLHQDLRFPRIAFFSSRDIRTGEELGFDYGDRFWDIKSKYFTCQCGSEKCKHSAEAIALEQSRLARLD
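Compounds were preincubated with 20 nM G9a for 15 min, after which biotinylated H3K9 peptide (500 nM) and SAM (20 uM) started a 2 h room-temperature reaction. Monomethylated product was quantified by antibody-based AlphaScreen chemiluminescence.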
JMJD2A Tudor – inhibitors of human JMJD2A Tudor domain | AlphaScreen JMJD2A-Tudor / H3K4me3 peptide binding | Potency, µM (highest dose often 114 µM), inactives show at the highest dose activity change, negative = inhibition, usual class: inhibitors | 390,000 tested, 4.4% active; note: % is set by controls: 0 for no effect and ±100 for the full control effect; nearly all actives have a fitted effect of over 50% in size
BAZ2B inh – blocks human BAZ2B. Q9UIF8. 360,000 tested, 4.4% active. AlphaScreen BAZ2B-H3K14Ac peptide displacement. Potency, µM (titrated, usually from 114 µM), for the others: at the top dose activity change, negative = inhibition, most hits filed as inhibitors; note: % is set by controls: 0 for no effect and ±100 for the full control effect; nearly all actives have a fitted effect of over 60% in size
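BAZ2B 50 nM plus b-H3(5-23)K14Ac 50 nM, PBS pH 7.4/0.01% Tween-20, 30 min RT; compound added (max 110 uM), 30 min RT; streptavidin donor/Ni-chelate acceptor beads 10 ug/mL final, 20 min dark; AlphaScreen read.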
Starred values were filed as active, the others as inactive; ! = a repeat was not active; [ ] = dose if it differs, or a comment. Calls come from the whole dose curve; as a rule, active = well fitted curve in the direction sought with a large enough effect; inconclusive = small, poorly fitted or top-dose-only effect, or another doubt; inactive = no such curve, though single readings can be large; an effect the other way counts as inactive or inconclusive. Potency is the fitted concentration of half-maximal effect.

Screening Cc1ccc(C(=O)CSc2nnc(CNc3nc(-c4ccccc4)cs3)n2C)cc1 returned Sfp PPTase inh -4%, HP1b binding inh 18%, G9a inh 35µM*, JMJD2A Tudor -28%[11.4 µM] and BAZ2B inh inconclusive.
Cc1ccccc1CNC(=O)Nc1ccc2c(c1)N(C)C(=O)c1ccccc1S2 was read as HP1b binding inh 53%, G9a inh -49%[59 µM], JMJD2A Tudor -1% and BAZ2B inh -5%.
Screening COc1ccc(NC2C=CS(=O)(=O)C2)cc1 (stereo unspecified) returned Sfp PPTase inh 2%, HP1b binding inh 45%, G9a inh 6%[59 µM], JMJD2A Tudor -16% and BAZ2B inh -3%.
O=C(O)c1ccccc1C(=O)NNc1ccc(Cl)cc1Cl was read as Sfp PPTase inh 14%, HP1b binding inh 35%, G9a inh 2.8µM*, JMJD2A Tudor -9% and BAZ2B inh -28%.
Screening CCOC(=O)C1(C(C)C)Oc2ccccc2C(c2ccc(OC)cc2)=C1C(=O)OC (stereo unspecified) returned Sfp PPTase inh inconclusive and G9a inh -8%[59 µM].
Screening COc1ccc(C(=O)Cn2c(Cl)nc3c2c(=O)n(C)c(=O)n3C)cc1 returned Sfp PPTase inh 13µM*, HP1b binding inh -2%, G9a inh 23%[12.7 µM], JMJD2A Tudor -14% and BAZ2B inh 2%.
For Cc1ccc(C)c(NC(=O)CCN2CCc3ccccc3C2)c1 the results were Sfp PPTase inh 6%, HP1b binding inh 29%, G9a inh 50µM*, JMJD2A Tudor -15% and BAZ2B inh -39%.
For O=c1oc2ccccc2c2oc3cc(O)c(O)cc3c12 the results were Sfp PPTase inh inconclusive, HP1b binding inh inconclusive, JMJD2A Tudor 7.9µM* and BAZ2B inh 40µM*.
Screening O=C(c1ccco1)N1CCN(C(=O)c2cc(-c3ccccn3)nc3ccc(Cl)cc23)CC1 returned Sfp PPTase inh 16µM*, HP1b binding inh -15%, G9a inh inconclusive, JMJD2A Tudor -6%[57.1 µM] and BAZ2B inh -30%.
`CN1CCCCCC1=Nc1ccccc1C#N` gave Sfp PPTase inh -23%, HP1b binding inh 13µM*, G9a inh inconclusive, JMJD2A Tudor 1.8µM* and BAZ2B inh 45µM*.
COc1cc(C)nc(NCc2ccccc2)n1 was read as Sfp PPTase inh -3%, HP1b binding inh 16%, G9a inh -22%[12.7 µM], JMJD2A Tudor -14% and BAZ2B inh 8%.
CCOc1ccc(C2CC(=O)c3c([nH]c(C(=O)OCC4CCCCC4)c3C)C2)cc1 (stereo unspecified) was read as HP1b binding inh 51%, G9a inh 10%[59 µM], JMJD2A Tudor 3% and BAZ2B inh -8%.
For CC(C)NCC(O)c1cc(O)cc(O)c1 (stereo unspecified) the results were Sfp PPTase inh 17%, HP1b binding inh 21%, G9a inh 25µM*!, JMJD2A Tudor -1% and BAZ2B inh 2%.
`Cc1cc(C)c(S(=O)(=O)NCC(c2cccs2)S(=O)(=O)c2ccccc2)c(C)c1` (stereo unspecified) gave HP1b binding inh 76%, G9a inh -2%[59 µM], JMJD2A Tudor -8% and BAZ2B inh -4%.
`CCOCCCn1c(=NC(=O)c2cccnc2)c(C(=O)OCC)cc2c(=O)n3ccccc3nc21` gave Sfp PPTase inh 16%, HP1b binding inh 10%, G9a inh 2%[59 µM], JMJD2A Tudor 50µM*! and BAZ2B inh -27%.
For CC1Cc2ccccc2N1C(=O)COC(=O)c1ccc([N+](=O)[O-])o1 (stereo unspecified) the results were HP1b binding inh 12% and JMJD2A Tudor -18%.
O=C(CCC(=O)N1CCN(S(=O)(=O)c2ccc([N+](=O)[O-])cc2)CC1)N1CCOCC1 was read as HP1b binding inh 22% and JMJD2A Tudor -7%.
For CC1CC(C)CN(CC(=O)Nc2ccc3c(c2)OCCO3)C1 (stereo unspecified) the results were Sfp PPTase inh -21%, HP1b binding inh inconclusive, G9a inh -43%[12.7 µM], JMJD2A Tudor 0.89µM* and BAZ2B inh 79µM*.
`O=C(Nc1ccc(F)c(Cl)c1)C1CCN(C(=O)c2ccc(F)cc2)CC1` gave HP1b binding inh 36%, G9a inh -23%[59 µM], JMJD2A Tudor 1% and BAZ2B inh 0%.
For CN(C)c1ccc(N2C(=NC(=O)C3CCCO3)SC3CS(=O)(=O)CC32)cc1 (stereo unspecified) the results were Sfp PPTase inh -2%, HP1b binding inh 9%, G9a inh 45µM*, JMJD2A Tudor inconclusive and BAZ2B inh inconclusive.
Screening CN(C)c1ncc2nc(-c3ccccc3)c(=O)n(CCC#N)c2n1 returned Sfp PPTase inh 2% and G9a inh 2%[0.501 µM].
For CCS(=O)(=O)c1ncc(Cl)c(C(=O)Nc2ccccc2OC)n1 the results were Sfp PPTase inh 7%, HP1b binding inh 53%, JMJD2A Tudor -5% and BAZ2B inh -7%.
CCOC(=O)c1cccc(NC(=O)NCCc2c(C)nn(C)c2C)c1 was read as HP1b binding inh 35%, G9a inh 1%[12.7 µM], JMJD2A Tudor 8% and BAZ2B inh -3%.
`CCOc1ccc(C(C)=O)cc1N1C(=O)C2C3C=CC(O3)C2C1=O` (stereo unspecified) gave Sfp PPTase inh 7.9µM*, HP1b binding inh 28µM*, G9a inh inconclusive, JMJD2A Tudor 20µM* and BAZ2B inh inconclusive.
Screening CCOCCN1CCN(c2c(CC)c(C)nc3cc(-c4cc(OC)cc(OC)c4)nn23)CC1 returned Sfp PPTase inh -4%, HP1b binding inh 27%, G9a inh -10%[59 µM], JMJD2A Tudor -24%[11.4 µM] and BAZ2B inh -36%.
`CCOc1cc(C(=O)Nc2ccc(N3CCN(C(C)=O)CC3)cc2)cc(OCC)c1OCC` gave Sfp PPTase inh 13%, HP1b binding inh 22%, G9a inh inconclusive, JMJD2A Tudor -9% and BAZ2B inh -32%.
Screening S=c1[nH]nc(-c2ccccc2)n1/N=C/c1cccc(Br)c1 returned Sfp PPTase inh 10%, HP1b binding inh 17%, G9a inh -43%[0.501 µM], JMJD2A Tudor -25% and BAZ2B inh -2%.
Screening CN(C)c1ccc(/C=C/C=C2/SC(=S)N(c3ccccc3)C2=O)cc1 returned Sfp PPTase inh -19%, HP1b binding inh -92%, G9a inh inconclusive, JMJD2A Tudor 5.6µM* and BAZ2B inh inconclusive.
`Nc1cc(=O)[nH]c(=S)n1-c1ccccc1` gave Sfp PPTase inh inconclusive, HP1b binding inh 10%, G9a inh inconclusive, JMJD2A Tudor -19% and BAZ2B inh 7%.
Cc1cc(C(C)(C)C)cc(C)c1CCNC(=O)c1c(C)noc1C was read as HP1b binding inh 18%, G9a inh -28%, JMJD2A Tudor -1% and BAZ2B inh 2%.
For C=C(C)C1Cc2c(ccc(C(=O)O)c2O)O1 (stereo unspecified) the results were Sfp PPTase inh 26%.
